Test results from PubChem BioAssay (Tox21).
Inconclusive results are not listed. Activity calls are given as the source filed them. Calls follow the shape of the dose curve; as a rule, active = well fitted curve in the direction sought with a large enough effect in the repeat runs; inconclusive = weak or mixed curves; inactive = no such curve, though single readings can be large; an effect the other way counts as inactive or inconclusive.

How the values were obtained:
[1] = qHTS assay to identify small molecule agonists of the RXR signaling pathway - cell viability counter screen (AID 1159529);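 also: HEK 293T cells carrying an RXR-alpha UAS beta-lactamase reporter; series mostly up to about 77 µM; nearly all actives have a fitted effect of over 50% in size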
Method in brief: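 HEK 293T RXRa-bla cells, 2% CS-FBS; 5 h settle; cpd 16 h 37 C, 5% CO2; CellTiter-Glo 30 min RT, luminescence. Tetraoctyl ammonium bromide as positive control.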

[2] = qHTS assay to identify small molecule antagonists of the retinoid acid receptor (RAR) signaling pathway - cell viability counter screen (AID 1159551); also: nearly all actives have a fitted effect of over 35% in size
Method in brief: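 Viability of C3RL4 cells is quantified from ATP by luminescence after 6 h treatment at 37 C with compounds and 1 uM retinol.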

[3] = qHTS assay to identify small molecule antagonists of the retinoic acid receptor (RAR) signaling pathway (AID 1159552; also: nearly all actives have a fitted effect of over 50% in size)
Method in brief: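 Cells of the C3RL4 line were seeded, incubated overnight, then dosed with compounds in DMSO followed immediately by retinol (1 uM final). Six hours later luciferase detection reagent went in; signal was measured after 30 min at RT.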

[4] = qHTS assay to identify small molecule agonists of the retinoic acid receptor (RAR) signaling pathway (AID 1159553); also: potency is read from the fitted curve at half-maximal effect
Method in brief: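 Compounds dissolved in DMSO were pinned onto C3RL4 cells seeded the previous day, and plates were held 6 hr at 37 C. RARE-driven luciferase output was then read by luminescence.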

[5] = qHTS assay to identify small molecule antagonists of the estrogen related receptor (ERR) signaling pathway - cell viability counter screen (AID 1224818);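 also: series mostly up to about 46 µM; viability measured after 17.5 h of compound exposure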
Method in brief: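 Cytotoxicity check run alongside the ERR antagonist screen: cells exposed to test compounds 17.5 h at 37 C, viability taken as CellTiter-Fluor fluorescence intensity.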

[6] = qHTS assay to identify small molecule antagonists of the estrogen related receptor signaling pathway with the pleiotropic PPARgamma coactivator (PGC) cell viability counter screen (AID 1224822;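 also: series mostly up to about 46 µM; viability read after 17.5 h compound exposure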)
Method in brief: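 Viable cell signal (CellTiter-Fluor, 30 min, 37 C/5% CO2) was measured in PGC/ERR cells after a 17.5 h compound incubation.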

Measured: Potency

CC(=O)NNC(C)=O
inactive: [1] | [2] | [3] | [4]

CC(C)COC(=O)COc1cc(Cl)c(Cl)cc1Cl
inactive: [1] | [2] | [3] | [4]

Nc1c(Cl)cc(Cl)cc1[N+](=O)[O-]
inactive: [1] | [2] | [4]

CNc1c2c(nn1C)CCCC2
inactive: [1] | [2] | [3] | [4]

O=c1[nH]c2cc(C(F)(F)F)c(N3CCOCC3)cc2n(CP(=O)(O)O)c1=O
inactive: [1] | [2] | [3] | [4]

CCCCOC(=O)CCCCC(=O)OCCCC
inactive: [1] | [2] | [3] | [4]

O=C(O)/C=C/c1ccc(O)c(O)c1
inactive: [1] | [2] | [3] | [5] | [6]

O=C(O)CO
inactive: [1] | [2] | [3] | [4]

N[C@@H](Cc1cc(I)c(O)c(I)c1)C(=O)O
inactive: [1] | [2] | [4]

Cc1ccc(N(CC2=NCCN2)c2cccc(O)c2)cc1
inactive: [1] | [2] | [3] | [4] | [5] | [6]

O=S(=O)(O)CO
inactive: [1] | [2] | [4]

Nc1nc2ccc(OC(F)(F)F)cc2s1
inactive: [1] | [2] | [3] | [5] | [6]

CC(=O)OCC(C)C
inactive: [1] | [2] | [3] | [4]

COc1ccc2nc(S(=O)Cc3ncc(C)c(OC)c3C)[nH]c2c1 (stereo not drawn)
active: [4] 67.8 µM
inactive: [1] | [2] | [3]

Cc1ccc(Cl)cc1N
inactive: [1] | [2] | [3] | [4]

CCN(CC)c1cccc(O)c1
inactive: [1] | [2] | [3] | [4]

CC1C(C)(C)C2=C(C(=O)CCC2)C1(C)C (stereo not drawn)
inactive: [1] | [2] | [3] | [4]

CC(C)N(C)C
inactive: [1] | [2] | [3] | [4]

O=C(O)CCC(=O)c1ccc(-c2ccccc2)cc1
active: [4] 11.9 µM
inactive: [1] | [2] | [3]

CCC(CO)(CO)[N+](=O)[O-]
inactive: [1] | [2] | [3] | [4]

COc1ccc(N)c([N+](=O)[O-])c1
inactive: [1] | [2] | [3] | [4]

CC[C@@H](CO)NCCN[C@@H](CC)CO
inactive: [1] | [2] | [3] | [4]

Cc1cn([C@H]2C[C@H](F)[C@@H](CO)O2)c(=O)[nH]c1=O
inactive: [1] | [2] | [4]

CCCCCCC(CO)CCCC (stereo not drawn)
inactive: [1] | [2] | [3] | [4]

Nc1ccc(F)cc1
inactive: [1] | [2] | [3] | [4]

O=C(O)CCC(=O)OC[C@@H](NC(=O)C(Cl)Cl)[C@H](O)c1ccc([N+](=O)[O-])cc1
inactive: [1] | [2] | [3] | [4]

CC1=CC[C@@]23C[C@@H]1C(C)(C)[C@@H]2CC[C@H]3C
inactive: [1] | [2] | [3] | [4]

Cc1ccccc1S(N)(=O)=O
inactive: [1] | [2] | [3] | [4]

CC(C)(C)CCCCCCOC(=O)c1ccccc1C(=O)OCCCCCCC(C)(C)C
inactive: [1] | [2] | [4]

CCOC(=O)N1CCC(Nc2ccc(Cl)cc2N)CC1
inactive: [1] | [2] | [4]

COc1cc(NC(C)CCCN)c2ncccc2c1 (stereo not drawn)
inactive: [1] | [2] | [4]

CCCCCC
inactive: [1] | [2] | [3] | [4]

CC(C)(C)NCC(O)COc1cccc2c1C[C@H](O)[C@H](O)C2 (stereo partly drawn)
inactive: [2] | [3]

C[C@H](CS)C(=O)N1CCC[C@H]1C(=O)O
inactive: [1] | [2] | [5] | [6]

CC/C=C\C/C=C\C/C=C\CCCCCCCC(=O)OCC
inactive: [2] | [3]
